Experimental data from the supplement of paper PMC7411054.
Where a name gives a salt, the structure may show the parent alone.

Assays:
Settings in all cases: treatment time: 24 h
[1] = tested on: A549-ACTB-RAB5A; test: lowest phenotypically active concentration; higher = less potent
Outline: (§1)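 After 24 h at 0.3, 1, 3 or 9 µM, with four wells per treatment, fifteen gene-edited A549, HepG2 and WPMY1 reporter lines carrying BFP, GFP and RFP/FusionRed were imaged live. Each well's live-cell features were expressed relative to solvent control wells. Deviation required ≥3 of 4 wells past the 95th percentile of control Euclidean distances, and reproducibility a median replicate Pearson correlation over the 95th percentile of non-replicates. Phenotypic activity rested on both.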

[2] = tested on: HepG2-ACTB-RAB5A; test: as above
Outline: as §1

[3] = tested on: WPMY1-GM130-SQSTM1; test: as above
Outline: as §1

[4] = tested on: A549-ACTB-RAB5A; test: phenotypically active (imaging signature differs from DMSO and reproducible) at any of 0.3-9 uM (binary (1 = active, 0 = inactive)); higher = active
Outline: as §1

[5] = tested on: A549-CANX-COX4; test: as above
Outline: as §1

[6] = tested on: A549-GM130-SQSTM1; test: as above
Outline: as §1

[7] = tested on: A549-TP53BP1-CLTA; test: as above
Outline: as §1

[8] = tested on: A549-TUBA1B-RELA; test: as above
Outline: as §1

[9] = tested on: HepG2-ACTB-RAB5A; test: as above
Outline: as §1

[10] = tested on: HepG2-CANX-COX4; test: as above
Outline: as §1

[11] = tested on: HepG2-GM130-SQSTM1; test: as above
Outline: as §1

[12] = tested on: HepG2-TP53BP1-CLTA; test: as above
Outline: as §1

[13] = tested on: HepG2-TUBA1B-RELA; test: as above
Outline: as §1

[14] = tested on: WPMY1-ACTB-RAB5A; test: as above
Outline: as §1

[15] = tested on: WPMY1-CANX-COX4; test: as above
Outline: as §1

[16] = tested on: WPMY1-GM130-SQSTM1; test: as above
Outline: as §1

[17] = tested on: WPMY1-TP53BP1-CLTA; test: as above
Outline: as §1

[18] = tested on: WPMY1-TUBA1B-RELA; test: as above
Outline: as §1

[19] = tested on: A549-GM130-SQSTM1; test: lowest phenotypically active concentration; higher = less potent
Outline: as §1

[20] = tested on: A549-TUBA1B-RELA; test: as above
Outline: as §1

Structure (SMILES)	lowest phenotypically active concentration [1]	lowest phenotypically active concentration [2]	lowest phenotypically active concentration [3]	phenotypically active [4]	phenotypically active [5]	phenotypically active [6]	phenotypically active [7]	phenotypically active [8]	phenotypically active [9]	phenotypically active [10]	phenotypically active [11]	phenotypically active [12]	phenotypically active [13]	phenotypically active [14]	phenotypically active [15]	phenotypically active [16]	phenotypically active [17]	phenotypically active [18]	lowest phenotypically active concentration [19]	lowest phenotypically active concentration [20]
COc1ccc(CCc2nc3cc(-c4c(C)noc4C)ccc3n2C[C@H](C)N2CCOCC2)cc1Cl	3 µM	3 µM	9 µM	1 (active)	0 (inactive)	0 (inactive)	0 (inactive)	0 (inactive)	1 (active)	1 (active)	1 (active)	1 (active)	1 (active)	1 (active)	0 (inactive)	1 (active)	0 (inactive)	1 (active)	–	–
N#Cc1ccc2ncnc(NCCc3ccccc3)c2c1 [Senexin A]	3 µM	–	–	1 (active)	0 (inactive)	1 (active)	0 (inactive)	0 (inactive)	0 (inactive)	1 (active)	0 (inactive)	0 (inactive)	0 (inactive)	1 (active)	1 (active)	0 (inactive)	0 (inactive)	1 (active)	3 µM	–
CC(C)c1c(C(=O)Nc2ccccc2)c(-c2ccccc2)c(-c2ccc(F)cc2)n1CC[C@@H](O)C[C@@H](O)CC(=O)O [atorvastatin]	3 µM	3 µM	3 µM	1 (active)	0 (inactive)	0 (inactive)	0 (inactive)	0 (inactive)	1 (active)	1 (active)	1 (active)	1 (active)	1 (active)	1 (active)	1 (active)	1 (active)	1 (active)	1 (active)	–	–
COc1cc2c(cc1OC)-c1c/c(=N/c3c(C)cc(C)cc3C)n(C)c(=O)n1CC2 [Trequinsin hydrochloride]	9 µM	9 µM	9 µM	1 (active)	0 (inactive)	1 (active)	0 (inactive)	0 (inactive)	1 (active)	1 (active)	0 (inactive)	0 (inactive)	0 (inactive)	1 (active)	1 (active)	1 (active)	1 (active)	1 (active)	9 µM	–
CC(C)(C)n1nc(-c2ccc(Cl)cc2)c2c(N)ncnc21	1 µM	3 µM	–	1 (active)	0 (inactive)	0 (inactive)	0 (inactive)	1 (active)	1 (active)	0 (inactive)	0 (inactive)	1 (active)	0 (inactive)	0 (inactive)	0 (inactive)	0 (inactive)	0 (inactive)	0 (inactive)	–	9 µM
CN1c2ccc([N+](=O)[O-])cc2N=C(c2ccc(C(=O)O)cc2)c2cc3c(cc21)C(C)(C)CCC3(C)C	9 µM	–	–	1 (active)	0 (inactive)	1 (active)	0 (inactive)	1 (active)	0 (inactive)	0 (inactive)	0 (inactive)	0 (inactive)	1 (active)	0 (inactive)	0 (inactive)	0 (inactive)	0 (inactive)	0 (inactive)	9 µM	9 µM
